Results taken from PubChem BioAssay AID1347414 (National Center for Advancing Translational Sciences (NCATS), 2020).
Inconclusive results are not listed. Activity calls are given as the source filed them. The call rests on the fitted dose curve; in most records, active means well fitted inhibition curve with a large enough effect; inconclusive means small, poorly fitted or top-dose-only effect; inactive means no such curve, though single readings can be large or run the other way.

assay: qHTS to identify inhibitors of the type 1 interferon - major histocompatibility complex class I in skeletal muscle: Secondary screen by immunofluorescence; settings: C25cl48 myoblasts, IFN-b induced HLA-ABC immunofluorescence, 24 h, Viability; series mostly up to 49.8 µM; activity change, negative = inhibition: at the top concentration;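 further: digitonin at 100 µM served as the cytotoxic control; nearly all actives have a fitted effect of over 70% in size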
Outline: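 HLA-ABC immunofluorescence, with nuclear and cell-body stains, was quantified by laser scanning cytometry. Read-out followed 24 h of IFN-beta (4.0 ng/ml) stimulation of C25cl48 human myoblasts with compounds titrated 1:3 over 11 points from 50 uM, with ruxolitinib as inhibitor control.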
On the % scale 0 is the no-effect control and ±100 the full control effect.

| SMILES | activity change, negative = inhibition |
| --- | --- |
| CC(C)c1cc(-c2n[nH]c(=O)n2-c2ccc3c(ccn3C)c2)c(O)cc1O | 3.75% (inactive) |
| CCCCC(=O)OCC(=O)[C@H]1[C@H](C)C[C@H]2[C@@H]3C[C@H](F)C4=CC(=O)C=C[C@]4(C)[C@@]3(F)[C@@H](O)C[C@@]21C | 15.7% (inactive) |
| CC[C@]1(O)C[C@H]2CN(CCc3c([nH]c4ccccc34)[C@@](C(=O)OC)(c3cc4c(cc3OC)N(C=O)[C@H]3[C@@](O)(C(=O)OC)[C@H](OC(C)=O)[C@]5(CC)C=CCN6CC[C@]43[C@@H]65)C2)C1 | 3.97% (inactive) |
| CN(C)Cc1c(C(=O)NCCOc2ccc(C(=O)NO)cc2)oc2ccccc12 | -1.08% (inactive) |
| Cc1ccc2nc(NCCN)c3ncc(C)n3c2c1 | 9.24% (inactive) |
| CC(C)c1nn(-c2c(Cl)cccc2Cl)c2nc(Cc3ccc(OCCO)cc3)[nH]c(=O)c12 | -3.83% (inactive) |
| O=C1CN2Cc3c(ccc(Cl)c3Cl)N=C2N1 | 0% (inactive) |
| C=CCNC1=C2C[C@@H](C)C[C@H](OC)[C@H](O)[C@@H](C)/C=C(\C)[C@H](OC(N)=O)[C@@H](OC)/C=C\C=C(/C)C(=O)NC(=CC1=O)C2=O | 3.61% (inactive) |
| CO[C@@H]1[C@@H](O)[C@H](O)[C@@H](n2c3c(Cl)cccc3c3c4c(c5c6cccc(Cl)c6[nH]c5c32)C(=O)NC4=O)O[C@H]1CO | 6.14% (inactive) |
| NS(=O)(=O)OC[C@@H]1C[C@@H](n2ccc3c(N[C@H]4CCc5ccccc54)ncnc32)C[C@@H]1O | 11.7% (inactive) |
| Cn1ncc2cc(-c3cnc(N)c(Cl)c3N3CCC4(CCNC4=O)CC3)ccc21 | -17.9% (inactive) |
| O=C1NC(=O)[C@@H](c2c[nH]c3ccccc23)[C@H]1c1cn2c3c(cccc13)CCC2 | 9.87% (inactive) |
